Measurements as given in ChEMBL document CHEMBL4513216, “Probing the Open Global Health Chemical Diversity Library for Multistage-Active Starting Points for Next-Generation Antimalarials” (ACS Infect Dis, 2020).
Screen size: about 69,000 compounds; about 8,600 (12%) showed an effect of 50% or more. The sample as a whole holds a higher share of strong results than the screen did.

The molecules below were run on Plasmodium berghei (assay: Screen against P. berghei liver stage (PbLuc), transformed with Luciferase, at 10uM). Details: tested at 10 uM.
Format: functional, HepG2
`O=C(CCc1cc2n(n1)CCCNC2)N1CCC(N2CCOC2=O)CC1` showed an INHIBITION of -39.2%.
For `CC(C)CCn1[nH]c(CNc2ccccc2)nc1=O`, the INHIBITION was -7.9%.
`COCCOc1ccc(CNc2cnc3ccccc3n2)cn1` was tested, and the INHIBITION was -43%.
For `CCc1sc(C(=O)NC2CC2)cc1C`, the INHIBITION was 38%.
In the case of `Cn1cnc2c1CCN(Cc1nc(-c3ccsc3)no1)C2`, the INHIBITION is reported as 52.7%.
In the case of `CN1CCC(CNC(=O)CCSc2ccc3c(c2)OCCO3)C1` (centres undefined), the INHIBITION is reported as 28.5%.
In the case of `Cc1cc(N)n(-c2ccc3nnc(C)n3n2)n1`, the INHIBITION is reported as 37.5%.
`Cc1cnn(Cc2cc(F)ccc2F)c1NC(=O)C1COCCO1` (centres undefined) gave an INHIBITION of 2.01%.
`CNc1nc(C(=O)N2CCC3(CCCN(CCOC)C3=O)C2)cs1` (centres undefined) showed an INHIBITION of 36.2%.
With `c1ccc(Oc2nccnc2C2CCN(C3CCOCC3)CC2)cc1` the INHIBITION was -38.3%.
With `O=C1CCCN1Cc1nnc2n1CCCN(Cc1ccco1)C2` the INHIBITION was -9.23%.
Work on `Cc1nc(CN2C[C@@H]3CN(c4ncc(F)cn4)C[C@@H]3C2=O)cs1` yielded an INHIBITION of 5.63%.
`CC(NC(=O)c1ccnc(C2CC2)n1)C1(N2CCOCC2)CCCC1` (centres undefined) gave an INHIBITION of -20.3%.
`Cc1ccc(N2C[C@@H](CN3CCOCC3)[C@@H](CO)C2)nn1` was tested, and the INHIBITION was 20.4%.
In the case of `Cc1csc2nc3n(c(=O)c12)CCN(Cc1ccccn1)CC3`, the INHIBITION is reported as 1.5%.
With `Fc1ccc(OCC2CCCO2)c(NCc2noc(C3CC3)n2)c1` (centres undefined) the INHIBITION was 35.5%.
`COCc1ccccc1C(=O)OCc1noc(C)n1` showed an INHIBITION of 9.63%.
`CCC(c1ccccc1)S(=O)(=O)CCO` (centres undefined) gave an INHIBITION of 61.8%.
In the case of `Clc1ccc2cccnc2c1CN1CCCC1Cn1cncn1` (centres undefined), the INHIBITION is reported as 66.2%.
`Cc1cc(C(=O)N2CC[C@@H](N(C)C)[C@@H]2Cc2ccccc2)no1` gave an INHIBITION of -2.35%.
`Cc1ccc(C(=O)NCC(C)CN2CCCC2=O)c(=O)[nH]1` (centres undefined) showed an INHIBITION of 37.1%.
With `Cc1nn(C)c(C)c1CNC(=O)CCn1ncc2c(Cl)cccc21` the INHIBITION was 49.9%.
In the case of `CC(C(=O)N1CCN(Cc2ccc(C#N)cc2)CC1)n1ccnc1` (centres undefined), the INHIBITION is reported as 23.5%.
`O=C(c1cscn1)N1CCc2[nH]nc(Nc3ccccc3)c2C1` gave an INHIBITION of -15.625%.
In the case of `Cc1ccc(C)c(NC(=O)c2n[nH]c(-n3cnnc3)n2)c1`, the INHIBITION is reported as 36.3%.
`CC(CNc1cncc(-n2cccn2)n1)N(C)c1ccccc1` (centres undefined) was tested, and the INHIBITION was 10%.
`Cc1cc2ccccc2n1CC(=O)N[C@@H](C)C(=O)O` was tested, and the INHIBITION was 4.93%.
With `Cn1cc(C(=O)NC[C@@H]2OC[C@H]3CN(S(C)(=O)=O)CC[C@H]32)cn1` the INHIBITION was 18.5%.
`O=C(NCCSc1ccccc1)[C@H]1CNC[C@@H](C(=O)N2CCOCC2)C1` showed an INHIBITION of -1.09%.
Molecule `CCN(CC1CCOC1)C(=O)c1ccc(-c2ccsc2)nc1C` (centres undefined) has an INHIBITION of 19.7%.
Molecule `O=C(c1ccco1)N1CC[C@H]2[C@H]1CC(=O)N2c1cccnc1` has an INHIBITION of -5.89%.
For `COc1ccc(CNC(=O)c2ccoc2CN2CCNC(=O)C2)cc1`, the INHIBITION was 29.3%.
In the case of `CCc1cc(N[C@@H](CO)C(N)=O)n2nc(C)c(C)c2n1`, the INHIBITION is reported as 54.4%.
`C/C=C(\C)CN1C[C@@H](NC(=O)c2ccc(O)c(Cl)c2)C[C@H]1C(=O)NCC` showed an INHIBITION of 22.4%.
For `CC(C)(C)c1nc(NS(=O)(=O)c2cccc(F)c2)no1`, the INHIBITION was 82.2%.
`Cc1ncnc2c1CCN(Cc1ccc3c(c1)OCO3)CC2` gave an INHIBITION of 41.8%.
Molecule `Cc1nn(C)c2nc(N3CCC(C(O)c4nccn4C)CC3)sc12` (centres undefined) has an INHIBITION of 12.8%.
For `Cc1noc(C)c1-c1nc(C2CCCNC2)ccc1CO` (centres undefined), the INHIBITION was -15.3%.
`Cn1[nH]c(C2CC2)c(-c2ccc3c(c2)OCO3)c1=N` was tested, and the INHIBITION was 16.5%.
`CCNC(=O)c1ccc(NC(=O)N(C)Cc2cccn2C)c(C)c1` showed an INHIBITION of 54.6%.
With `Cc1cccc(C)c1NC(=O)c1cccc(N(C)S(C)(=O)=O)c1C` the INHIBITION was 16.1%.
In the case of `Cn1ccnc1CN1CCC2(CC1)CN(c1cncnc1)C(=O)CO2`, the INHIBITION is reported as 57.9%.
With `CCCc1cc(N2CCCC2Cn2nc(C)nc2C)n2ncnc2n1` (centres undefined) the INHIBITION was 53.4%.
For `CCn1cnnc1CCNCc1c[nH]nc1-c1ccc(F)cc1`, the INHIBITION was -5.94%.
`COc1ccc(C)cc1C(=O)N1CCCC(n2nc(C)nc2C)C1` (centres undefined) showed an INHIBITION of -9.37%.
In the case of `CC(C)C(C)N(C)C(=O)COc1ccccc1C#N` (centres undefined), the INHIBITION is reported as 16.8%.
Molecule `Cn1nc(C2CCNCC2)c2c(C(=O)NC3CC3)cc(C3CC3)nc21` has an INHIBITION of 59.8%.
Work on `CCc1cccc(N2CCC(NC(=O)c3ccoc3C)CC2)c1` yielded an INHIBITION of 70.8%.
`C=c1ncsc1=C1NC(c2cccc(CN3CCOCC3)c2)=NO1` showed an INHIBITION of 12.6%.
Molecule `CN(C)C(=O)[C@@H]1C[C@@H]2CCN(C3CCOCC3)C[C@H]2O1` has an INHIBITION of 21.4%.
`Cc1c(CN2CCCC(C(=O)Nc3ccccc3)C2)cc(C#N)n1C` (centres undefined) gave an INHIBITION of 74%.
`NC(=O)C1CCN(c2nc3nccc(-c4ccncc4)c3c(=O)[nH]2)CC1` gave an INHIBITION of 41.6%.
`CCN1C[C@@H]2CN(C(=O)NCc3ccccc3)CCC[C@]2(C(=O)O)C1` was tested, and the INHIBITION was 31.4%.
Work on `CCCOc1ccc(CNc2cncc(-n3cccn3)n2)cc1` yielded an INHIBITION of 82.6%.
